Measurements as given in PubChem BioAssay (NCI).
About 79,000 compounds went through this panel and 15% of them were active in at least one assay; those are over-represented in the sample as a whole. Rule as the data show it: active = growth inhibition above about 70%; inactive = the rest.

Tests used:
[1] = NCI Yeast Anticancer Drug Screen. Data for the rad50 strain (AID 155);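 also: 0% = growth of vehicle-only cultures of the same strain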; details: S. cerevisiae rad50 strain growth inhibition; at 50.0 µM; active compounds read high
In short: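 Inhibition values express reduced yeast growth in compound-treated cultures relative to vehicle-treated controls.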

[2] = NCI Yeast Anticancer Drug Screen. Data for the mec2-1 strain (AID 157); details: S. cerevisiae mec2-1 strain, at 50.0 µM, active compounds read high
In short: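 Compounds were applied to mec2-1 yeast cells. Their growth was then compared with that of vehicle-treated cultures to give growth inhibition.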

[3] = NCI Yeast Anticancer Drug Screen. Data for the sgs1 mgt1 strain (AID 161);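 also: 0% = growth of cultures given vehicle only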; details: S. cerevisiae sgs1 mgt1 strain, at 50.0 µM, active compounds read high
In short: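 Compounds are added to genetically altered yeast, and growth is compared with cultures given vehicle alone to give percent inhibition.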

[4] = NCI Yeast Anticancer Drug Screen. Data for the cln2 rad14 strain (AID 165);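 also: 0% = growth equal to vehicle treated cultures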; details: S. cerevisiae cln2 rad14 strain, at 50.0 µM, active compounds read high
In short: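 Strain: cln2 rad14 yeast, altered in cell cycle control and DNA damage repair. Read-out: growth inhibition vs vehicle.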

[5] = NCI Yeast Anticancer Drug Screen. Data for the bub3 strain (AID 167); details: S. cerevisiae bub3 mutant strain, at 50.0 µM, active compounds read high
In short: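 Steps: expose the mutant yeast strain to compound; grow alongside vehicle-treated cultures; measure growth; express inhibition against the vehicle cultures.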

[6] = NCI Yeast Anticancer Drug Screen. Data for the mlh1 rad18 strain (AID 175); details: S. cerevisiae mlh1 rad18 strain growth inhibition; at 50.0 µM; active compounds read high
In short: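 A repair-deficient yeast strain is exposed to test compound, and growth is scored relative to vehicle-treated controls.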

Measured: growth inhibition

O=C1ON(c2ccccc2)C(c2ccc(OCc3ccccc3)cc2)N1c1ccccc1 (stereo not given)
inactive: [1] 42.6% | [2] 14% | [3] 11.8% | [4] 4.35% | [5] 27.5% | [6] 26.8%

CCOC(=O)COC(=O)CCc1ccccc1
inactive: [1] 0.3% | [2] -39.6% | [3] -5% | [4] -36.8% | [5] -12.9% | [6] 0.45%

Cc1ncc([N+](=O)[O-])n1CCNC(=O)CCn1ccnc1[N+](=O)[O-]
inactive: [1] 10.2% | [2] -43.7% | [3] -49.6% | [4] 1.1% | [5] -18.7% | [6] -22.9%

C[C@@]1(CO)CCc2c(c3ccccc3oc2=O)O1
inactive: [1] 2.2% | [2] 6.45% | [3] 9.55% | [4] 8% | [5] 1.8% | [6] -6.35%

CC(=O)NC(CCCc1ccccc1)C(=O)O (stereo not given)
inactive: [1] 7.65% | [2] 9% | [3] -17.1% | [4] -23.1% | [5] 2.45% | [6] -18.9%

CSC1=Nc2cccnc2Nc2cscc21
inactive: [1] -9.25% | [2] -6% | [3] 22.1% | [4] 9.65% | [5] -3.8% | [6] 25.1%

N#Cc1cccc(CC(O)(c2ccccc2)c2ccccc2)c1
inactive: [1] 19.6% | [2] 19.9% | [3] 5.1% | [4] 11% | [5] 20.5% | [6] 18.4%

COC(=O)c1ccc(Cl)c(Cl)c1Cl
inactive: [1] -3.6% | [2] -7.35% | [3] -19.6% | [4] -11.8% | [5] 6.1% | [6] -26.3%

CS/N=C(\c1ccccc1)N(C)C
inactive: [1] -23.9% | [2] -4.05% | [3] -1.45% | [4] -25.1% | [5] -1.6% | [6] 3.35%

CC1(Br)S(=O)(=O)OCCOS1(=O)=O
inactive: [1] -23% | [2] -15.9% | [3] -12.3% | [4] 6.1% | [5] -24.2% | [6] -42.5%

O=C([O][Sb]([O]C(=O)C(Br)Br)([c]1ccccc1)([c]1ccccc1)[c]1ccccc1)C(Br)Br
inactive: [1] 15.7% | [2] 5% | [3] 20.6% | [4] -14.2% | [5] -0.1% | [6] 36.6%

CNc1ccc(C(=O)O)cc1C(F)(F)F
inactive: [1] -0.35% | [2] -1.45% | [3] -6% | [4] 0.65% | [5] -32.6% | [6] 8.85%

CC(=O)NC(NCCN)(c1ccccc1)c1ccccc1
inactive: [1] -9.7% | [2] -26.4% | [3] -8.1% | [4] 11.6% | [5] 9.6% | [6] -8.45%

CC(=O)NC1=NCC(CSc2nc3ccccc3s2)S1 (stereo not given)
inactive: [1] -8.45% | [2] -14.3% | [3] 5.65% | [4] -26.2% | [5] 9.7% | [6] 4.3%

O=C(O)C(=Cc1ccnc2ccccc12)C(=O)O
inactive: [1] 7.75% | [2] -13.7% | [3] -35.8% | [4] 15.7% | [5] -52.2% | [6] 3.5%

O=C1CC2(CCc3ccccc32)C(=O)N1CN1CCN(c2ccccn2)CC1 (stereo not given)
inactive: [1] 0.55% | [2] 3.5% | [3] -10% | [4] -9.15% | [5] -1.9% | [6] 18.1%

O=C(C[N+]12CN3CN(CN(C3)C1)C2)c1ccc(-c2ccccc2)cc1
inactive: [1] 65.7% | [2] 34.2% | [3] 53.2% | [4] 21.1% | [5] 39.2% | [6] 45.6%

N/C(=N\S(=O)(=O)c1cc(C(F)(F)F)cc(C(F)(F)F)c1)c1ccncc1
inactive: [1] 4.95% | [2] 11.2% | [3] 23.9% | [4] 1.3% | [5] 19.6% | [6] 24.7%

Nc1ccc([N+](=O)[O-])c(C(F)(F)F)c1
inactive: [1] 14.1% | [2] -33.6% | [3] 4.25% | [4] -14.4% | [5] -6.55% | [6] 22.6%

COc1ccc(CSCc2cc(OC)c(OC)c(OC)c2)cc1
inactive: [1] -13.5% | [2] 16.8% | [3] -24.1% | [4] 0.3% | [5] 51.2% | [6] -2.15%

CNC(=O)c1ccccc1C(=N)c1ccccc1
inactive: [1] -12.6% | [2] -5.4% | [3] -11.2% | [4] -8.05% | [5] -9.65% | [6] -8.35%

Cc1ccc(NC(=O)Oc2cc(C)c(Cl)cc2C(C)C)cc1
inactive: [1] -3.9% | [2] 54.2% | [3] 43% | [4] -28.2% | [5] 51.4% | [6] 65%

Cc1ccc(C)c2c1C(=O)c1ccccc1C2(O)C#Cc1ccccc1 (stereo not given)
inactive: [1] 27.6% | [2] 1.45% | [3] 29.4% | [4] 21.1% | [5] 31.7% | [6] 23.2%

CCC(=O)C(C)C1(C(=O)OC)NC(=S)NC(=O)C1C#N (stereo not given)
inactive: [1] 5.4% | [2] -4.75% | [3] -15.8% | [4] -6.4% | [5] -22.1% | [6] -6.1%

C/C=C\COC(=O)C(C)OC(=O)OCC (stereo not given)
inactive: [1] 14.2% | [2] 11.8% | [3] 4.85% | [4] 5.75% | [5] -0.65% | [6] 0.5%

C=CC1=C(C)C2=NC1=CC1=NC(=CC3=C(C)C4=C(O)[C@H](C(=O)OC)C(=C5NC(=C2)[C@@H](C)[C@@H]5CCC(=O)O)C4=N3)C(CC)=C1C
inactive: [1] 1.65% | [2] 8.1% | [3] 31.2% | [4] 28.1% | [5] 21.1% | [6] 5.9%

O=C(COc1ccc(Cl)cc1)NC(CO)(CO)CO
inactive: [1] 22.1% | [2] 16.3% | [3] 18.9% | [4] 43% | [5] 17.1% | [6] 10.8%

CC1(C)CC2=C(Sc3ccccc3N2)C(=O)C1C(=O)C(=O)Nc1cccc([N+](=O)[O-])c1 (stereo not given)
inactive: [1] -22.1% | [2] -22.8% | [3] -11.7% | [4] -35.9% | [5] 2% | [6] 1.1%

c1ccc(NCNC2Nc3ccccc3N2)cc1
inactive: [1] -25.9% | [2] -13.2% | [3] 12.3% | [4] -3.35% | [5] -20.6% | [6] 11.6%

COc1cccc2c1[C@H]1CO[C@H]3C4C[C@H](C(=O)O)C([C@@H](C2)N13)N4C (stereo not given in full)
inactive: [1] 3.25% | [2] 4.4% | [3] 8.35% | [4] -12.1% | [5] -4.7% | [6] -2.5%

CC(C)c1ccccc1[S+]1OC(C)(C)c2ccccc21 (stereo not given)
inactive: [1] -4.9% | [2] 21.9% | [3] 6.95% | [4] 9.45% | [5] -1.5% | [6] -38.7%

CC1CCCC2(CN=C(Nc3ccccc3)O2)C1 (stereo not given)
inactive: [1] -13.7% | [2] -8.45% | [3] -7.05% | [4] -75% | [5] -10.1% | [6] -6.15%

O=C(CCN1C(=O)CC1c1ccco1)N1CCOCC1 (stereo not given)
inactive: [1] -1.55% | [2] -36.1% | [3] -10.5% | [4] 13.1% | [5] -18.2% | [6] 13.3%

O=C[c-]1[c-][c-][c-][c-]1.[Fe+2].[c-]1[c-][c-][cH-][c-]1
inactive: [1] 44% | [2] 58.5% | [3] 57.8% | [4] 49% | [5] 51.6% | [6] 14%

Cc1cc(N(CCC#N)CCC#N)ccc1/C(N=Nc1ccc([N+](=O)[O-])cc1)=N\NC(=O)c1cc(Cl)ccc1O
inactive: [1] 18.9% | [2] 8.8% | [3] -5% | [4] 6.85% | [5] -26.4% | [6] 9.1%

COc1cc(/C=C/C(=O)N[C@@H]2C(=O)N3[C@@H]2SC(C)(C)[C@@H]3C(=O)O)ccc1O
inactive: [1] -7.45% | [2] -11.2% | [3] -7.9% | [4] -1.55% | [5] -15.2% | [6] 6.65%

COC(=O)C1(CC(=O)c2ccc(N3CCN(c4ccc(C(=O)CC5(C(=O)OC)NC(=S)NC(=O)C5C#N)cc4)CC3)cc2)NC(=S)NC(=O)C1C#N (stereo not given)
inactive: [1] -19.5% | [2] -0.6% | [3] -21.4% | [4] 3.95% | [5] -18% | [6] -17.1%

CC(=O)Nc1ccccc1Sc1ccccc1
inactive: [1] -6.5% | [2] -17.1% | [3] 4.35% | [4] 15.1% | [5] 4.6% | [6] -20.9%

O=C(CSc1nc2[nH]ncc2c(=O)[nH]1)c1ccc(Cl)cc1
inactive: [1] -37.2% | [2] -36.6% | [3] -27.2% | [4] 3.5% | [5] 11.4% | [6] -34.2%

Nc1cc(N)n(C2=NCCN2)n1
inactive: [1] -1.5% | [2] -27.5% | [3] 8% | [4] 11.1% | [5] 0% | [6] -13.3%
